MPTP inh – blocks calcium-induced mitochondrial swelling | isolated mouse mitochondria, Ca2+ swelling absorbance, 30 min | 1.4% of 360,000 active | inhibition, % at 10 µM;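 active = inhibition of 50% or more, scaled per plate between neutral and stimulator controls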;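 also: 0% = DMSO wells given calcium and 100% = 1 mM EGTA wells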
Beta apoptosis – blocks beta cell apoptosis; AID 435005; protection from apoptosis, % (no concentration beside the values); 0.8% of 300,000 active; INS-1E cytokine-induced death, ATP luminescence, 48 h; percent of positive-control rescue, neutral wells zero;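 active = Every replicate reaches about 75%, or at least half do and their mean reaches it too, limit read from the data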;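 also: 0% = cytokine-treated negative control wells and 100% = positive control rescue; higher means more ATP so stronger rescue from cytokine killing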
GRIN3A LBD mod – modulates the human NR3A ligand-binding domain. NR3A LBD differential scanning fluorimetry, Tm shift; 0% = protein alone, 100% = glycine-bound protein. Tm shift relative to glycine control, % at 25 µM. 2.5% of 340,000 active. AID 1259313;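 active = melting temperature shift of at least 10% of the positive control shift, at one fixed dose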
CSC inhib – cancer stem cell inhibition; inhibition, % at 7.5 µM; cancer stem cell-like cells viability, luminescence; 1.1% of 300,000 active; in the data active = inhibition above about 75%; tested in HMLE shEcad cells
SKKanGAS inh – inhibitors of SKKanGAS S. pyogenes growth in kanamycin (SK-promoter or general growth effect) | BacTiter-Glo, 6 h | 1.3% of 300,000 active | inhibition, % at 7.5 µM;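 active = mean replicate score, as percent of positive control median, at least 50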;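 also: strain carries kanamycin resistance gene driven by streptokinase promoter and grows in 40 µg/ml kanamycin; loss of luminescence reflects streptokinase promoter inhibition or plain growth inhibition; 0% = median of DMSO wells and 100% = positive control at its reference dose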
Mdm2-MdmX inh – disrupts the human Mdm2-MdmX interaction. SaOS-2 split-luciferase Mdm2/MdmX complementation, luminescence. 3% of 330,000 active. inhibition, % at 8 µM;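 active = inhibition of at least 50% at 8 µM in the primary screen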
The depositor's hits bear a star; / = no result shown. Only some compounds are listed: those with a hit (about 6.9% of all), similar ones and a draw of the others.

SMILES	MPTP inh	Beta apoptosis	GRIN3A LBD mod	CSC inhib	SKKanGAS inh	Mdm2-MdmX inh
O=C(/C=C/c1ccc2c(c1)OCO2)Nc1ccc(Cl)cn1	1	17	-16	88*	-11	-101
CC1CCN(C(=O)c2[nH]cnc2C(=O)N[C@@H](C)C(=O)OCc2ccccc2)CC1	1	-4	-6	27	6	16
COc1cc(CNC(=O)c2cc(-c3ccc(F)cc3C)n[nH]2)cc(OC)c1	2	/	/	/	/	/
NC(=O)c1ccccc1NC(=O)C(c1ccccc1)c1ccccc1	2	/	2	10	-3	9
CNC(=O)COc1coc(CN2CCN(c3ccc(OC)cc3)CC2)cc1=O	-1	/	-1	-10	1	-4
CCOc1cc(N2CCOCC2)c(OCC)cc1NC(=O)CN1CCC(Cc2ccccc2)CC1	3	-4	1	84*	-1	13
CCc1cc2c(=O)nc3n(c2s1)Cc1ccccc1/C3=C(/O)c1ccc(F)cc1	4	7	/	81*	9	49
COC(=O)c1ccc(NC(=O)CN2CCOCC2)cc1	-1	2	13*	-20	-4	-1
CSc1nc(C(=O)N2CCCC(Nc3ccc(C)c(C)c3)C2)cs1 (stereo not drawn)	1	-3	-1	-5	-2	6
CC[C@]12c3[nH]c4cc(CCC(=O)N(C)C)ccc4c3CCN1C(=O)[C@@H](CC(=O)NCc1cccc(C(F)(F)F)c1)C[C@@H]2C(=O)N1CCN(C(=O)C2CC2)CC1	2	/	0	/	/	16
O=C(NC1CCCC1)C(c1cccnc1)N(C(=O)c1csnn1)c1ccccc1 (stereo not drawn)	0	2	0	1	16	-20
Cc1cccc(OCC(=O)Nc2ccc3c(c2)OCO3)c1C	1	/	23*	3	4	-25
COc1ccc(-c2ccc(C)cc2)cc1[C@H]1[C@@H]2C=CCC[C@@]2(C)C(=O)N1Cc1ccccc1	1	4	1	115*	41	40
COc1ccc(-c2nnc(NC(=O)c3ccc(S(=O)(=O)N4COCC4(C)C)cc3)o2)cc1	-11	/	-8	29	89*	43
Cc1ccnc(N(C(=O)Nc2ccccc2)C2=NCC(C)(C)S2)c1	-2	-4	3	7	0	-58
CCOc1ccc(NC(=O)CN(C)c2ccc(S(=O)(=O)N(C(C)C)C(C)C)cn2)cc1OCC	-2	/	17*	6	3	5
O=C(N/N=C/c1ccccc1)c1ccc(NC(=O)c2ccc(F)cc2)cc1	1	2	33*	3	-2	0
CC(C)(C)c1ccc(C(=O)Nc2ccc(S(=O)(=O)Nc3cnc4ccccc4n3)cc2)cc1	3	0	13*	14	39	-28
Cc1cc(C)n2nc(C(=O)NCc3ccccc3)nc2n1	0	-6	24*	/	-2	2
CCC(C)(C)n1nnnc1C(c1ccccc1F)N1CCN(C(=O)c2ccco2)CC1 (stereo not drawn)	2	3	-1	-5	-2	-8
O=C1NC(=S)S/C1=C\c1ccc2ccccc2c1	44	8	-1	64	13	-54
CC(=O)OCC1=C(C(=O)O)N2C(=O)C(NC(=O)CCn3nc(C)c(Cl)c3C)C2SC1 (stereo not drawn)	-2	-3	0	-13	95*	5
CC(NC(=O)c1ccco1)C(=O)N1CCCCC1 (stereo not drawn)	4	-4	-2	-10	5	5
CCc1ccc(NC(=O)N2CCCCCC2)cc1	0	1	2	6	31	-13
COc1ccc(/C=N/NS(=O)(=O)c2ccccc2)cc1OC(=O)c1ccc(C)cc1	0	3	19*	4	8	-14
SMILES	MPTP inh	Beta apoptosis	GRIN3A LBD mod	CSC inhib	SKKanGAS inh	Mdm2-MdmX inh
CCOC(=O)c1nn(-c2ccccc2)cc1O	-1	-4	10*	5	-1	10
CCCN(CC(=O)Nc1ccc(F)c(F)c1F)C(=O)C1=COCCO1	-1	-2	1	-6	-6	4
Cc1cc(N2CCN(Cc3ccccc3)CC2)n2nc(C)c(-c3ccccc3)c2n1	6	1	2	65	2	-3
Cc1ccccc1COc1ccc(/C=N/NC(=O)c2nnn(-c3nonc3N)c2CN2CCC(C)CC2)cc1	1	20	87*	-6	17	19
CCN(CC)CCNC(=O)C(Oc1ccccc1)Oc1ccccc1	0	1	31*	-8	1	14
COc1ccc(C(=O)/C=C/C(=O)N(Cc2ccc(F)cc2)C(C(=O)NC2CCCCC2)c2ccncc2)c(O)c1 (stereo not drawn)	1	6	4	/	27	17
